An excerpt weighted towards active compounds, which were near 1.4% of everything screened.
BH1578 lux ind: inducers of Vibrio cholerae quorum light production without autoinducers, primary screen, BH1578 luxS cqsA deficient, single point; AID 588436, 2011; 350,000 tested, 0.16% active; V. cholerae BH1578 lux reporter, luminescence, 6 h; activation, % at 18.7 µM; in the data active means activation mostly above about 9.7%, no sharp cut-off
PrPC surface inh: inhibitors of human cell surface prion protein PrPC, primary screen, cell-based, TR-FRET. Major prion protein (Homo sapiens), P04156. TR-FRET read-out. inhibition, % at 13.8 µM. 370,000 tested, 0.43% active; in the data active means inhibition above about 24%; further: 0% = median of the test wells and 100% = reference compound wells
PriA SSB inh: inhibitors of Klebsiella pneumoniae PriA binding to SSB C-terminal tail, primary screen, biochemical, AlphaScreen; PriA–SSB C-terminal tail interaction (Klebsiella pneumoniae); inhibition, % at 33 µM; 430,000 tested, 0.6% active; AlphaScreen SSBct-PriA binding, biotinylated peptide; AID 1272365, 2023; in the data active means inhibition mostly above about 37%, no sharp cut-off; inactive means mostly below about 20%;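 further: plate controls were negative control peptide for no effect and reference peptide for full effect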
FadD28 binding: inhibitors of FadD28 bisubstrate probe binding, primary screen, biochemical, fluorescence polarization, single point | inhibition, % at 12.5 µM | AID 588549, 2011 | 360,000 tested, 0.22% active; in the data active means inhibition above about 8.5%, passing the limit was not always enough
PrP UTR inh: inhibition of PrP 5' UTR reporter expression | 340,000 tested, 0.35% active | inhibition, % (concentration not given with the values) | cell-based PrP 5' UTR mRNA reporter, plate reader; in the data active means inhibition above about 52%; further: 0 = median of the neutral control wells
The depositor's hits bear a star; i = inactive; . = no result given; + = active, no number; ! = repeats disagree.

SMILES	BH1578 lux ind	PrPC surface inh	PriA SSB inh	FadD28 binding	PrP UTR inh
O=[N+]([O-])c1ccc(Nc2ccccc2Cl)c2nonc12	.	.	59*	.	.
Oc1ccc(CN2CCN(c3ccccc3)CC2)c2cccnc12	-2	.	9	0	-10
O=C(Nc1ccc2scnc2c1)c1cccc(C(F)(F)F)c1	.	.	-11	.	.
CCCN1CCCc2cc(CCNS(=O)(=O)c3ccc(Cl)s3)ccc21	.	.	+!	.	.
N/C(=N\OC(=O)Cc1ccccc1)c1ccccn1	2	4	.	-3	-19
COc1ccc(-c2cn3c(C(=O)Nc4ccc5c(c4)OCCO5)csc3n2)cc1	.	.	+	.	.
Cc1cccc2sc(NCCCN3CCOCC3)nc12	.	.	23	.	.
COC(CNC(=O)c1c(C)nn(C)c1C)c1ccc(Cl)s1 (stereo unspecified)	.	.	3	.	.
O=[N+]([O-])c1cc([N+](=O)[O-])c2ncccc2c1	.	.	63*	.	.
Cc1ccc(C([O-])=C(C(=S)NCc2ccc3c(c2)OCO3)[n+]2ccc(N(C)C)cc2)c(C)c1	.	.	15	.	.
CCN(CC)c1ccc(NC(=O)c2ccc(S(=O)(=O)N3CCOCC3)cc2)cc1	-2	-3	-1	-1	-9
Cc1ccccc1N/N=C/c1ccc(C#N)cc1	60*	10	.	-5	-40
O=C(Nc1nnc(Cc2cccs2)o1)c1ccc(S(=O)(=O)N2CCOCC2)cc1	.	.	79*	.	.
CCOc1ccccc1C(=O)NCC(=O)NNC(=O)c1cccc(S(=O)(=O)Nc2ccc(OC)cc2)c1	536*	5	-15	-3	-5
COCCNC(=O)Cn1c(=O)c2c(N3CCN(C(=O)C4CC4)CC3)ccnc2n(C)c1=O	.	.	-5	.	.
C=CCNC(=O)Cc1csc(NC(=O)OCC)n1	.	.	9	.	.
O=C(C[C@@H]1C/C=C\CCCC(=O)OC[C@@H](c2ccccc2)NC1=O)NCCO	2	2	-10	-1	-14
Cc1ccccc1C=Nn1c(-c2ccccn2)n[nH]c1=S	.	.	59*	.	.
O=C(CSc1cccc2cccnc12)Nc1ccc(SC(F)F)cc1	.	.	85*	.	.
CC(C(=O)Nc1ccc(Cl)cc1C(=O)c1ccccc1)N1CCCCC1 (stereo unspecified)	.	.	-1	.	.
CC1=Nc2ccc(C)cc2C1=Cc1c(N)n2nc(CC(=O)N3CCOCC3)sc2nc1=O	.	.	3	.	.
Nc1c(NC2CCCCC2)c2ccccc2oc1=O	-1	1	50*!	-1	-22
Oc1ccc(CN2CCC(Cc3ccccc3)CC2)c2cccnc12	.	0	62*	.	.
O=C(O)c1cc(NN=Cc2ccc(-c3ccccc3)cc2)ccc1Cl	.	.	0	.	.
Cc1ccc(C=NN2CCN(C3c4ccccc4-c4ccccc43)CC2)s1	.	.	-9	.	.
SMILES	BH1578 lux ind	PrPC surface inh	PriA SSB inh	FadD28 binding	PrP UTR inh
O=C(Cn1ncccc1=O)N1C2CCC1CC(S(=O)(=O)c1ccccc1)C2 (stereo unspecified)	.	.	88*	.	.
COc1ccc(C2CC(=O)Oc3c(C(C)C)ccc(C)c32)cc1 (stereo unspecified)	0	5	-1	8.8*	24
Cc1cc(OC(C)C(=O)NN=CCC(C)c2ccccc2)ccc1Cl (stereo unspecified)	.	.	-9	.	.
Nc1ccc(Nc2ccccc2)c(Cl)c1	-7	-1	52*	2	-13
COc1cc(OC)c(C#N)c(S(=O)(=O)Cc2ccccc2)c1	.	7	-13	-2	-10
Cc1c(C)c(C)c(S(=O)(=O)NCCc2ccc3c(c2)CCCN3C)c(C)c1C	.	.	3	.	.
CCOC(=O)N1CCN(C(CC(=O)OC)C(=O)OC)CC1 (stereo unspecified)	.	.	76*	.	.
CCc1ccccc1NC(=O)CN(C)C(=O)CSc1nnc(Nc2cccc(C)c2C)s1	0	-3	4	29*	-23
CCOC(=O)c1c(NC(=S)Nc2c(C)n(C)n(-c3ccccc3)c2=O)sc2c1CCCC2	.	.	-5	.	.
Cc1ccc(C(C)(C)C)cc1S(=O)(=O)Nc1nc2ccccc2nc1Cl	i	27*	-7	1	-16
O=C(COc1ccc(Cl)cc1Cl)N1CCN(Cc2nc(-c3ccco3)cs2)CC1	.	.	35*!	.	.
c1ccc(Nc2ccc(N3CCNCC3)nn2)nc1	.	.	56*	.	.
N#Cc1nccnc1OC1CCN(C(=O)CCn2ccc(=O)[nH]c2=O)C1 (stereo unspecified)	.	.	-9	.	.
CCCN1CCCc2cc(CCNC(=O)Cc3ccc(F)cc3)ccc21	.	.	73*	.	.
CCCCCn1c(SCC(=O)NCc2ccccc2Cl)nc2cc(C(=O)N3CCC(C(N)=O)CC3)ccc2c1=O	.	.	0	.	.
CC(C)(C)NC(=O)CSc1cccc2cccnc12	.	.	41	.	.
COc1cccc(NC(=O)Nc2cnc3ccnn3c2)c1OC	.	.	-10	.	.
CCCN1CCCc2cc(CCNC(=O)COc3ccccc3)ccc21	.	.	95*	.	.
CCCCC(=O)Nc1nc(-c2ccccn2)cs1	.	.	50*	.	.
CCOc1ccc(-c2nc(C#N)c(N3CCN(C)CC3)o2)cc1	-7	-2	-6	-1	6
COc1ccc(S(=O)(=O)Nc2cccc(C(=O)Nc3nnc(C4=COCCO4)o3)c2)cc1	.	.	56*	.	.
Cc1cc(=O)[nH]c(-n2nc(-c3ccccc3)cc2NC(=O)c2ccccc2S(=O)(=O)C(F)F)n1	.	.	-1	.	.
C#CCOCCOCCOCCNc1nc(N2CCN(C(=O)CCCCCCCCCCNC(=O)[C@@H](CCSC)n3cc(CCO)nn3)CC2)nc(N2CCN(C(=O)CCCCCCCCCCNC(=O)[C@H]([C@@H](C)CC)n3cc(CCCCN=C(N)N)nn3)CC2)n1	-2	.	14	11*	-1
COc1ccc(OC)c(Nc2nc(CC(=O)Nc3ccc4c(c3)OCCO4)cs2)c1	.	.	33*	.	.
COC(=O)[C@]1(C)CCC[C@@]2(C)C3CC[C@@]4(C)C[C@]3(CCC21)CC(=O)N4 (stereo partly specified)	-2	-4	6	0	-10
SMILES	BH1578 lux ind	PrPC surface inh	PriA SSB inh	FadD28 binding	PrP UTR inh
CC(C)(C)CC(C)(C)NC[C@H](O)COCCOc1ccc(Cl)cc1	.	.	-12	.	.
COc1ccc(CSc2cccc3cccnc23)cc1[N+](=O)[O-]	0	-11	45*	-16	-34
O=C1c2ccccc2-c2cccnc21	-1	2	5	0	-32
O=C(Cc1cc(=O)[nH]c(SCc2ccc(F)cc2)n1)Nc1ccc2c(c1)OCCO2	.	.	-5	.	.
CC(O)C1C=C/C=C/C(=O)OC2CC3OC4C5OC5(C)C(O)CC4(COC(=O)C(O)C(C)CCO1)C2(C)C31CO1 (stereo unspecified)	.	.	-6	.	.
CCOc1ccc(CC(=O)Nc2c3c(nn2C(C)(C)C)CSC3)cc1	.	.	4	.	.
Nc1ccc(-c2nc3ccc(N)cc3[nH]2)cc1	i	-5	15	14*	-13

Source: PubChem (several laboratories)
